# Data taken from PubChem BioAssay AID588499 (NMMLSC, 2011).
# The campaign covered roughly 360,000 compounds. About 610 (0.17%) were called active. About 2% were inconclusive and are not listed. Rule as the data show it: active = inhibition above about 30%; inconclusive = no clear call, values can overlap the other calls; inactive = below that. The sample as a whole holds a higher share of actives than the screen did.
# Tested on: Botulinum neurotoxin type A light chain protease (Clostridium botulinum A str. ATCC 3502)
# Assay: BoNT/A light chain protease inhibitors, primary screen, biochemical, flow cytometry, MLPCN library (AID 588499); also: plate controls were buffer without enzyme for full effect and enzyme alone for no effect
# Conditions: multiplex microsphere protease substrate cleavage, at 10 µM, active compounds read high
row,Structure (SMILES),inhibition
1,O=C(CNC(=O)c1ccccc1F)c1ccc(Br)cc1,0.8% (inactive)
2,CCCCCCN1CCN(C2CN(Cc3cn(CCCCCC)nn3)S(=O)(=O)C2)CC1 (configuration not stated),-0.3% (inactive)
3,CC(NCc1nc2ccccc2n1C)C12CC3CC(CC(C3)C1)C2 (configuration not stated),0% (inactive)
4,COc1ccc(NC(=O)c2sc(=O)n(Cc3ccc(S(=O)(=O)N(C)C)cc3)c2C)cc1,-0.2% (inactive)
5,O=C(O)C(c1ccccc1)N1C(=O)/C(=C\c2ccc(-c3cccc(Cl)c3)o2)SC1=S (configuration not stated),39.3% (active)
6,Cc1noc(C)c1NC(=O)Nc1cccc2c1O[C@H](CN(C)S(=O)(=O)c1c(C)noc1C)[C@@H](C)CN([C@H](C)CO)C2=O,-0.8% (inactive)
7,O=c1[nH][nH]c2c1[C@H](c1ccc(Cl)cc1)O[C@H](CCc1ccccc1)C2,-0.3% (inactive)
8,CCN(C(=O)Cc1c(C(=O)O)n(CC)c2ccccc12)c1ccccc1C,-3.2% (inactive)
9,CCOCCCNC(=O)c1cn(CC(C)C)c(=O)c2c1c1ccccc1n2C,2.4% (inactive)
10,CCCCN(C(=O)COc1ccc(NC(C)=O)cc1)C1CCS(=O)(=O)C1 (configuration not stated),1.1% (inactive)
11,CCc1nc2c(OCC(=O)C(C)(C)C)cccn2c1N(C)C(=O)c1ccccc1F,-0.5% (inactive)
12,Cc1cccc(-n2c(SCC(N)=O)nc3c(c2=O)C2(CCCCC2)Cc2ccccc2-3)c1,-0.1% (inactive)
13,COc1ccc(NC(=O)N2CCCC(C(=O)Nc3ccccc3OC)C2)cc1 (configuration not stated),-1.6% (inactive)
14,Cc1cc(C(=O)COc2ccccc2[N+](=O)[O-])c(C)n1-c1cccc(S(=O)(=O)N2CCOCC2)c1,-2% (inactive)
15,O=C1/C(=C/c2ccc(F)cc2)SC(=S)N1NS(=O)(=O)c1ccccc1,1.8% (inactive)
16,COC(=O)[C@]12CCCCC=C1N(CCC1=CCCCC1)C(=O)[C@H](CC(=O)NCC1CCCCC1)C2,0% (inactive)
17,Cc1ccc2cc(CCNC(=O)c3c(-c4ccccc4Cl)noc3C)c(=O)[nH]c2c1,-0.3% (inactive)
18,CC(=O)Nc1ccc(-c2ccnc3c2CC(C(=O)NC(C)C)O3)cc1 (configuration not stated),0.1% (inactive)
19,O=C1CSC(c2cccc(F)c2)N1c1ccccc1F (configuration not stated),-0.9% (inactive)
20,Cc1ccc(NC(=O)COc2ccc(-n3ccnc3)cc2)cc1Cl,-0.5% (inactive)
21,CCOc1ncccc1C(=O)OCC(=O)c1c[nH]c2ccccc12,36.8% (active)
22,CC1=CC(=C(C#N)c2nc3ccccc3s2)C=C(C)N1c1ccc(F)cc1F,48.3% (active)
23,CC(C)(C)c1ccc(S(=O)(=O)NC(=O)C2(C)CCN2C(=O)CC2CC2)cc1 (configuration not stated),-0.9% (inactive)

row,Structure (SMILES),inhibition
1,Cc1cc(-c2nnc(CCC(=O)NC(c3ccccc3)c3ccccc3)o2)no1,0.3% (inactive)
2,Cc1ccc(N(C(=O)c2ccc(CN3CCOCC3)o2)C(C(=O)NCCC(C)C)c2cccs2)c(C)c1 (configuration not stated),-1% (inactive)
3,CN(CC(=O)Nc1c(Cl)cccc1Cl)C(=O)c1ccncc1,-3.2% (inactive)
4,COC(=O)c1ccc2nc(-c3ccc(OC)c(OC)c3)c(Cc3ccccc3)n2c1,3% (inactive)
5,CC(=NNC(=S)N1CCCCCC1)c1ccccn1,32.5% (active)
6,CCOc1ccccc1NC(=O)C1CCCN(C(=O)Nc2ccccc2)C1 (configuration not stated),0% (inactive)
7,Cc1[nH]c2ccccc2c1/C=N/NC(=O)CNC(=O)c1ccc2c(c1)OCO2,0.6% (inactive)
8,CCOCC(=O)NCc1ccc2c(c1)cc(C)n2C,6% (inactive)
9,Cc1onc(-c2ccccc2Cl)c1C(=O)NCCn1ccc2ccccc21,81.2% (active)
10,Cc1cc(N2CCCC2)ccc1NC(=O)COc1ccc(Cl)cc1,-8.3% (inactive)
11,COc1ccc(NC(=O)c2cn(CCC#N)nc2-c2ccc([N+](=O)[O-])cc2)cc1,-1.1% (inactive)
12,CCN1/C(=C\c2ccc3ccccc3[n+]2CC)Sc2cc(C)ccc21,71.1% (active)
13,COc1ccc(CCNC2=C(Cl)C(=O)N(Cc3ccccc3)C2=O)cc1OC,-0.2% (inactive)
14,CC1(C(=O)NCc2ccc3c(c2)OCO3)CCN1C(=O)Cc1cccs1 (configuration not stated),-0.2% (inactive)
15,CCc1cccc(CC)c1NC(=S)NCc1ccc2[nH]c(C)cc2c1,34.3% (active)
16,Cc1ccc(C)c(NC(=O)CN(C)C(=O)COc2ccc3ccccc3c2)c1,-0.4% (inactive)
17,O=C(NCc1ccc(Cl)cc1)C(=O)NCC1CCCN1S(=O)(=O)c1cccs1 (configuration not stated),-1.5% (inactive)
18,O=C(c1c(Cl)nc2sccn12)N1CCCc2ccccc21,0% (inactive)
19,O=S1(=O)CC(N2CCSCC2)CN1Cc1cn(Cc2cccc(Cl)c2)nn1 (configuration not stated),0.5% (inactive)
20,O=C(CC(NC(=O)c1ccccc1)c1ccccc1)Nc1ccc(F)c(F)c1 (configuration not stated),-0.5% (inactive)
21,COc1ccc(C2CC(c3cccs3)=NN2C(=O)CSc2nnc(N)s2)cc1OC (configuration not stated),0.2% (inactive)
22,O=C(Nc1ccc2c(c1)[C@@H]1C[C@@H](CC(=O)N3CCCCC3)O[C@@H](CO)[C@@H]1O2)NC1CCCCC1,0.1% (inactive)
23,CN1CCN(C(=O)c2ccc(NC(=O)c3ccc(Br)o3)cc2)CC1,0.8% (inactive)

row,Structure (SMILES),inhibition
1,Cc1ccc(Cc2c(-c3ccco3)nc3ccc(Cl)cn23)cc1,4.3% (inactive)
2,CN=c1scc(-c2cc(OC)ccc2OC)n1/N=C/c1c(C)[nH]c2ccccc12,7.7% (inactive)
3,COc1ccc(-c2[nH][nH]c(=O)c2NC(=O)c2ccc([N+](=O)[O-])cc2)cc1,0.1% (inactive)
4,COC(=O)c1cn(C)c2ccc(S(=O)(=O)N3CC(C)CC(C)C3)cc2c1=O (configuration not stated),-1.1% (inactive)
5,CCOC(=O)c1cc2c(=O)n3ccccc3nc2n(CC(C)C)c1=NC(=O)c1c(-c2c(F)cccc2Cl)noc1C,60.3% (active)
6,CCCc1ccc(C(O)c2ncc(-c3cccc(OC)c3)[nH]2)cc1 (configuration not stated),0.3% (inactive)
7,COc1cc(OC)c(-n2cc(-c3ccc(Cl)cc3)[nH]c2=O)cc1Cl,0.1% (inactive)
8,COc1ccc(COC[C@H](CC(C)C)N2CCN(C(=O)c3cccc(C(F)(F)F)c3)CCC2=O)cc1,0.7% (inactive)
9,Nc1nnc(SCC(=O)OCc2ccc(Cl)c(Cl)c2)s1,-0.2% (inactive)
10,O=C(Nc1ccc2cn[nH]c2c1)c1ccc(S(=O)(=O)N2CCOCC2)cc1,-1.3% (inactive)
11,Cc1cccc(NC(=S)NCc2ccc3[nH]c4c(c3c2)CCCC4)c1,0.2% (inactive)
12,COCCNC(=O)COc1ccc(N(C)S(=O)(=O)c2ccc3ccccc3c2)cc1,-1.4% (inactive)
13,Cc1csc(Nc2ccc(Cl)cc2)[n+]1-c1ccc(Cl)cc1,-2% (inactive)
14,Cc1cccc(N(CC(=O)Nc2ccc(-c3nc4ccc(C)cc4s3)cc2)S(C)(=O)=O)c1,-0.9% (inactive)
15,O=C(c1cccc(-n2cccc2)c1)N1CCN(S(=O)(=O)c2ccc(F)cc2)CC1,-0.8% (inactive)
16,CC(C)C1N=C2c3ccccc3N=C(SCC(=O)c3ccc(O)c(O)c3)N2C1=O (configuration not stated),0.1% (inactive)
17,CCN(CC)C(=O)CSC1c2ccccc2C(=O)N1c1ccccc1 (configuration not stated),-1.6% (inactive)
18,CCOC(=O)C1CCN(C(=O)CN2C(=O)c3cccnc3Oc3ccc(C)cc32)CC1,-1% (inactive)
19,Cc1ccc(C(=O)NCC(=O)OCC(=O)Nc2cccc(S(=O)(=O)N3CCCC3)c2)cc1C,-0.4% (inactive)
20,O=c1c2[nH]c3ccc(Cl)cc3c2ncn1Cc1ccccn1,1% (inactive)
21,CCOc1ccc2ccccc2c1/C=N/NC(=O)c1c(C)cc(C)[nH]c1=O,0.8% (inactive)
22,Cc1ccc(CCn2c3c(c4ccccc42)CN(C)CC3)cn1,1.5% (inactive)
23,O=C(Nc1ccc(-n2ccnc2P(=O)(O)c2ccccc2)cc1)c1ccccc1Br,1.4% (inactive)

row,Structure (SMILES),inhibition
1,O=C(CSc1nncn1-c1cccnc1)N1CCOCC1,-0.7% (inactive)
2,CCCCCc1c(-c2ccc(OC)c(OC)c2)ncn1CCc1ccccc1OC,-0.2% (inactive)
3,COCCNC(=S)N/N=C/c1c(C)[nH]c2ccccc12,42.9% (active)
4,COc1cc2ccc(C(C)=O)c(O)c2cc1OC,0% (inactive)
5,COC(=O)c1ccc(CN2CCCC(C(=O)Nc3cccc(-n4cnnn4)c3)C2)cc1 (configuration not stated),-3.3% (inactive)
6,O=c1c(-c2ccccc2Cl)c[nH]n1-c1ccccc1,1.7% (inactive)
7,N#Cc1ccc(N2Cc3ccccc3/C2=N/C(=O)Nc2ccc(Cl)cc2)cc1,-0.1% (inactive)
8,Cc1cc2ccccc2n1CCNC(=O)COc1ccc2ccccc2c1,61.4% (active)
9,CCCn1nnc2sc3c(c2c1=O)CCC(C)C3 (configuration not stated),0.3% (inactive)
10,CCCN(C(=O)CSc1nnnn1C)c1c(N)n(Cc2ccccc2)c(=O)[nH]c1=O,-0.4% (inactive)
11,CCCn1c(=NC(C)=O)c(C(=O)OCC)cc2c(=O)n3ccccc3nc21,0.6% (inactive)
12,CC1(C)c2[nH]c3ccccc3c2C[C@H]2C(=O)N(N)CC(=O)N21,-1.4% (inactive)
13,COc1cc(/C=C2/SC(=S)N(Cc3ccccc3)C2=O)cc(OC)c1O,39.9% (active)
14,O=C(C[n+]1cc(Br)cc2ccccc21)c1ccc(F)cc1,120% (active)
15,COc1ccc(C(=O)NC(Cc2ccc(OC(=O)c3ccc(OC)cc3)cc2)C(=O)O)cc1 (configuration not stated),0.4% (inactive)
16,Fc1cccc(Cc2c(-c3cccc(Cl)c3)nc3ccc(Br)cn23)c1,9.7% (inactive)
17,Cc1cc2cc(CNC(=O)c3ccc(S(=O)(=O)N4CCOCC4)cc3)ccc2[nH]1,71.1% (active)
18,COc1ccc(OC)c(NC(=O)C2CCCN2S(=O)(=O)c2cccc3nsnc23)c1 (configuration not stated),0.9% (inactive)
19,COc1ccc(C(=O)NC(=S)N2CCNC(=O)C2CC(=O)OC(C)C)cc1 (configuration not stated),-0.1% (inactive)
20,COc1ccc(C(c2nnnn2Cc2cccs2)N2CCN(c3ccccc3)CC2)cc1OC (configuration not stated),-0.3% (inactive)
21,CC(C(=O)Nc1ccc(O)c(C(=O)O)c1)N1C(=O)/C(=C/c2cccs2)SC1=S (configuration not stated),2% (inactive)
22,CN1C=CC=C/C1=C1\SC(=S)N(Cc2ccccc2)C1=O,-1.8% (inactive)
23,CC(C)c1nc(CNC(=O)CC2C(=O)NCCN2Cc2cccc(F)c2F)cs1 (configuration not stated),0% (inactive)
